# Assay results: PubChem BioAssay
# Where “and” joins values, the source holds several entries; their conditions need not be identical. Equal values may be shown once. The list shows a part of the results. Calls of active or inactive are those of the source.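 How the source made its calls, unless noted: active means GFP response above 150% of the DMSO level; inconclusive means fewer than 70 events counted for a yeast strain; inactive means the rest.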
# What was measured:
# [1] = disruption of biotin probe capture by avidin, counter-screen for RGS protein interaction modulators, biochemical, flow cytometry, bead-based (AID 1783;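 active means inhibition above 50%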;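 further: median green fluorescence of gated singlet beads compared with DMSO control wells; 0% = DMSO wells and 100% = complete loss of bead fluorescence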); conditions: streptavidin beads, fluorescein-biotin binding; at 10 µM, stronger effect = higher value
# [2] = molecular target: Guanine nucleotide-binding protein G(o) subunit alpha (Homo sapiens) (UniProt P09471); assay: RGS8-Galphao binding modulators, confirmation, biochemical, multiplexed bead flow cytometry, single concentration (AID 1836; in the data active means binding response below about 72% or above about 130%; inactive means in between;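 further: Galphao activated as GDP AlF4 complex before binding bead RGS8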); conditions: bead-based flow cytometry RGS8-Galphao binding, fluorescence; at 10 µM; actives lie on both sides
# [3] = molecular target: Guanine nucleotide-binding protein G(o) subunit alpha (Homo sapiens) (UniProt P09471); assay: RGS7-Galphao binding modulators, confirmation, biochemical, multiplexed bead flow cytometry, single concentration (AID 1837; in the data active means response below about 75% or above about 130%; inactive means in between;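 further: fluorescent Galphao activated with GDP and aluminum fluoride binding bead-coupled RGS7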); conditions: bead-based flow cytometry RGS7-Galphao binding; at 10 µM; actives lie on both sides
# [4] = molecular target: Regulator of G-protein signaling 16 (Homo sapiens) + Guanine nucleotide-binding protein G(o) subunit alpha (Homo sapiens) (UniProt O15492+P09471); assay: modulators of RGS16-Galphao protein binding, confirmation, biochemical, single concentration, multiplexed bead flow cytometry (AID 1838; in the data active means response below about 74% or above about 130%; inactive means in between;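 further: Galphao activated as the GDP aluminium fluoride complex binding bead-coupled RGS16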); conditions: bead-based flow cytometry, at 10 µM, actives lie on both sides
# [5] = molecular target: Guanine nucleotide-binding protein G(o) subunit alpha (Homo sapiens) (UniProt P09471); assay: modulators of RGS4-Galphao protein binding, confirmation, biochemical, single concentration, multiplexed bead flow cytometry (AID 1840; in the data active means binding response below about 74% or above about 130%; inactive means in between); conditions: at 10 µM, actives lie on both sides
# [6] = molecular target: Guanine nucleotide-binding protein G(o) subunit alpha (Homo sapiens) + Regulator of G-protein signaling 19 (Homo sapiens) (UniProt P09471+P49795); assay: regulators of RGS19-Galphao binding, confirmation, biochemical, single point, multiplexed bead flow cytometry (AID 1841; in the data active means response below about 50% or above about 160%; inactive means in between;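 further: 100% = no compound control and 0% = blank background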); conditions: bead-based flow cytometry RGS19-Galphao binding; at 10 µM; actives lie on both sides
# [7] = AGP1-GFP expression modulators, hit retest, confirmation, cell-based, flow cytometry, S. cerevisiae, cherry picks (AID 2273);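 further: median GFP channel fluorescence over the whole cell population gate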; conditions: S. cerevisiae AGP1-GFP strain, 3 h, at 10 µM
# [8] = molecular target: Regulator of G-protein signaling 16 (Homo sapiens) (UniProt O15492); assay: modulators of RGS–Galpha-o binding, primary screen, biochemical, multiplexed beads, flow cytometry, RGS4/7/8/16/19 (AID 1504); conditions: multiplexed bead flow cytometry, measured here: RGS16 interaction, at 10 µM;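 further: fluorescently labeled Galpha-o bound to GDP with aluminium fluoride binding biotinylated RGS beads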
# [9] = molecular target: Regulator of G-protein signaling 19 (Homo sapiens) (UniProt P49795); assay: as above; conditions: multiplexed bead flow cytometry, measured here: RGS19 interaction, at 10 µM
# [10] = molecular target: Regulator of G-protein signaling 7 (Homo sapiens) (UniProt P49802); assay: as above; conditions: multiplexed bead flow cytometry, measured here: RGS7 interaction, at 10 µM
# [11] = molecular target: Regulator of G-protein signaling 8 (Homo sapiens) (UniProt P57771); assay: as above; conditions: multiplexed bead flow cytometry, measured here: RGS8 interaction, at 10 µM
# Chain of Guanine nucleotide-binding protein G(o) subunit alpha (Homo sapiens) (P09471 whole entry, looked up): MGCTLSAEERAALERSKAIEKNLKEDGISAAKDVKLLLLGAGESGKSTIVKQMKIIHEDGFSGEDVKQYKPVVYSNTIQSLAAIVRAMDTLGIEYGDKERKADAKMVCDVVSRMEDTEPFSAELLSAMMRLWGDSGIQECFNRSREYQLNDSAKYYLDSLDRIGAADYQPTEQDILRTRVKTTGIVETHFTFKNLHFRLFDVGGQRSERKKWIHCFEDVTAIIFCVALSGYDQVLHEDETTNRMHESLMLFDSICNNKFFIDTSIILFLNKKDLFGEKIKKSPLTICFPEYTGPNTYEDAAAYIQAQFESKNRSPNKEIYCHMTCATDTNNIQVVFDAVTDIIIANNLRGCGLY
# Chain of Guanine nucleotide-binding protein G(o) subunit alpha (Homo sapiens) + Regulator of G-protein signaling 19 (Homo sapiens) (P09471 whole entry, looked up): as above
# Chain of Guanine nucleotide-binding protein G(o) subunit alpha (Homo sapiens) + Regulator of G-protein signaling 19 (Homo sapiens) (P49795 whole entry, looked up): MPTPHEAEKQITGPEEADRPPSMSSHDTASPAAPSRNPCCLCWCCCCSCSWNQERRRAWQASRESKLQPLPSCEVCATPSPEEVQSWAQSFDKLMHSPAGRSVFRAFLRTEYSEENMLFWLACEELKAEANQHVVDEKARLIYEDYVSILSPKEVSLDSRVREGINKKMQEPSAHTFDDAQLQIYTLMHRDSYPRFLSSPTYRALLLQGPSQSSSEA
# Chain of Regulator of G-protein signaling 16 (Homo sapiens) + Guanine nucleotide-binding protein G(o) subunit alpha (Homo sapiens) (O15492 whole entry, looked up): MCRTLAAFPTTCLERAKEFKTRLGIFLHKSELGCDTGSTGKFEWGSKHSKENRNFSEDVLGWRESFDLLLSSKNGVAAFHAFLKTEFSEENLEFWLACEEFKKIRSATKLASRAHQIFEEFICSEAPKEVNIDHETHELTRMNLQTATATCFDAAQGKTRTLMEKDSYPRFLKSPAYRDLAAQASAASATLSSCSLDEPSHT
# Chain of Regulator of G-protein signaling 16 (Homo sapiens) + Guanine nucleotide-binding protein G(o) subunit alpha (Homo sapiens) (P09471 whole entry, looked up): as the sequence (P09471 whole entry, looked up) above
structure (smiles),measurement,setting,value
COc1ccccc1CCNC(=O)CSc1nnc2ccc(-c3cccnc3)nn12,inhibition,[1],-0.7% (inactive)
same,binding response (% of control),[2],100% (inactive)
same,response (percent of control binding),[3],103% (inactive)
same,response (% of control binding),[4],101% (inactive)
same,binding response (% of control),[5],101% (inactive)
same,response (percent of control binding),[6],107% (inactive)
COc1ccc(C2=CC(=O)C=CC2=O)cc1,"GFP response, % of DMSO",[7],100% (inactive)
O=c1cnn([C@@H]2O[C@H](CO)[C@@H](O)[C@H]2O)c(=O)[nH]1,"GFP response, % of DMSO",[7],89.9% (inactive)
CCCCOC(=O)Cn1c(=N)n(CCN(CC)CC)c2ccccc21,RGS16–Galpha-o binding response,[8],0%
same,RGS19–Galpha-o binding response,[9],-255%
same,RGS7–Galpha-o binding response,[10],165%
same,RGS8–Galpha-o binding response,[11],127%
same,inhibition,[1],-1.7% (inactive)
same,binding response (% of control),[2],101% (inactive)
same,response (percent of control binding),[3],95.7% (inactive)
same,response (% of control binding),[4],101% (inactive)
same,binding response (% of control),[5],97.5% (inactive)
same,response (percent of control binding),[6],101% (inactive)
Cc1ccc(OCCCCn2ccnc2C)c(C)c1,"GFP response, % of DMSO",[7],101% (inactive)
CCOC(=O)C(Cc1cc(C(C)=O)ccc1OC(C)C)C(=O)OCC,"GFP response, % of DMSO",[7],90.8% (inactive)
O=C(O)CCNC(=O)c1ccccc1,"GFP response, % of DMSO",[7],104% (inactive)
C[C@]12CCC(=O)C=C1CC[C@@H]1[C@@H]2[C@@H](O)C[C@@]2(C)[C@H]1CC[C@]2(O)C(=O)COC(=O)CCC(=O)O,"GFP response, % of DMSO",[7],98.9% (inactive) and 99.3% (inactive)
CC(C)CC(=O)Nc1ccc2oc(-c3ccncc3)nc2c1,"GFP response, % of DMSO",[7],95.9% (inactive)
O=c1cc(-c2ccccc2)oc2cc(OCc3ccccc3)cc(O)c12,"GFP response, % of DMSO",[7],98.9% (inactive)
C[C@]12CCC(=O)C=C1[C@H](O)C[C@@H]1[C@@H]2[C@@H](O)C[C@@]2(C)[C@H]1CC[C@]2(O)C(=O)CO,"GFP response, % of DMSO",[7],98.9% (inactive)
C[n+]1ccccc1/C=N/O,"GFP response, % of DMSO",[7],98% (inactive)
O=C(/C=C/c1ccccc1)c1ccccc1,"GFP response, % of DMSO",[7],99.7% (inactive)
O=[N+]([O-])c1cccc2cn[nH]c12,"GFP response, % of DMSO",[7],105% (inactive)
CC(=O)[C@@]1(O)CC[C@H]2[C@@H]3CCC4=CC(=O)CC[C@]4(C)[C@H]3[C@@H](O)C[C@@]21C,"GFP response, % of DMSO",[7],103% (inactive)
Nc1[nH]c(=O)ncc1F,"GFP response, % of DMSO",[7],78.5% (inactive)
COc1cc(/C=C/C(=O)CC(=O)/C=C/c2ccc(O)c(OC)c2)ccc1O,"GFP response, % of DMSO",[7],98.7% (inactive)
CC(=O)Nc1ccc(S(=O)(=O)c2ccc(N)cc2)cc1,"GFP response, % of DMSO",[7],105% (inactive)
O=C(O)Cc1ccc(-c2ccccc2)cc1,"GFP response, % of DMSO",[7],100% (inactive)
CN(C)CCN(Cc1ccccc1)c1ccccn1,"GFP response, % of DMSO",[7],103% (inactive)
N=c1nc(N2CCCCC2)cc(N)n1O,"GFP response, % of DMSO",[7],98.9% (inactive)
CC(NCCc1ccc(O)cc1)C(O)c1ccc(O)cc1 (configuration not stated),"GFP response, % of DMSO",[7],101% (inactive)
CC(=O)Nc1ccccc1O,"GFP response, % of DMSO",[7],98.7% (inactive)
C1COC(NC(C2CC2)C2CC2)=N1,"GFP response, % of DMSO",[7],105% (inactive)
CCOc1cc(C=O)ccc1OCCSc1ccc(C)cc1,"GFP response, % of DMSO",[7],94.9% (inactive)
COc1ccc(-c2noc(-c3ccccc3-c3ccccc3)n2)cc1,"GFP response, % of DMSO",[7],101% (inactive)
CC(=O)OCC(=O)[C@@]1(O)CC[C@H]2[C@@H]3CCC4=CC(=O)CC[C@]4(C)[C@H]3[C@@H](O)C[C@@]21C,"GFP response, % of DMSO",[7],97% (inactive)
CC(=O)[C@H]1CC[C@H]2[C@@H]3CCC4=CC(=O)CC[C@]4(C)[C@H]3[C@H](O)C[C@]12C,"GFP response, % of DMSO",[7],100% (inactive)
C[C@]12CC[C@H]3[C@@H](CCC4=CC(=O)CC[C@@]43C)[C@@H]1CC[C@@H]2C(=O)CO,"GFP response, % of DMSO",[7],92.6% (inactive)
CN/C(=C/[N+](=O)[O-])NCCSCc1ccc(CN(C)C)o1,"GFP response, % of DMSO",[7],99.3% (inactive)
CC(=O)[C@@]1(O)CC[C@H]2[C@@H]3C[C@H](C)C4=CC(=O)CC[C@]4(C)[C@H]3CC[C@@]21C,"GFP response, % of DMSO",[7],93.3% (inactive)
c1cnc2c(c1)ccc1cccnc12,"GFP response, % of DMSO",[7],102% (inactive)
CC(=O)CSc1ncnc2c1cnn2-c1ccccc1,"GFP response, % of DMSO",[7],92.6% (inactive)
CN1CCN2c3ccccc3Cc3ccccc3C2C1 (configuration not stated),"GFP response, % of DMSO",[7],97.6% (inactive)
O=c1[nH]cc(F)c(=O)[nH]1,"GFP response, % of DMSO",[7],90% (inactive)
Cc1ccc2[nH]c3c(c2c1)CCNC3=O,"GFP response, % of DMSO",[7],95% (inactive)
O=[N+]([O-])c1ccc(O)c2ncccc12,"GFP response, % of DMSO",[7],128% (inactive)
C[C@]12CCC(=O)C=C1CC[C@@H]1[C@@H]2[C@@H](O)C[C@@]2(C)[C@H]1CC[C@]2(O)C(=O)CO,"GFP response, % of DMSO",[7],99.2% (inactive)
COc1cccc(/C=C/C(=O)c2c(O)cc(C)oc2=O)c1O,"GFP response, % of DMSO",[7],94.1% (inactive)
CNCCC(Oc1ccc(C(F)(F)F)cc1)c1ccccc1 (configuration not stated),"GFP response, % of DMSO",[7],97.4% (inactive)
c1ccc2c(c1)CCOC2CNCCCN1CCCCC1 (configuration not stated),"GFP response, % of DMSO",[7],98.5% (inactive)
CC(=O)O[C@]1(C(C)=O)CC[C@H]2[C@@H]3C[C@H](C)C4=CC(=O)CC[C@]4(C)[C@H]3CC[C@@]21C,"GFP response, % of DMSO",[7],97.1% (inactive)
CC(=O)OCC(=O)[C@H]1CC[C@H]2[C@@H]3CCC4=CC(=O)CC[C@]4(C)[C@H]3CC[C@]12C,"GFP response, % of DMSO",[7],95.2% (inactive)
